Experiment [1] deals with Serine/threonine-protein kinase 26 (Homo sapiens) (UniProt Q9P289). As to conditions: at 1 µM.
Experiment [2] has as its target Serine/threonine-protein kinase PAK 1 (Homo sapiens) (UniProt Q13153). Conditions: at 0.1 µM.
Experiment [3] has the same target. As to conditions: at 1 µM.
Experiment [4] concerns the target Serine/threonine-protein kinase PAK 2 (Homo sapiens) (UniProt Q13177). Conditions: at 0.1 µM.
The target is the same in experiment [5]. Conditions: at 1 µM.
Experiment [6] deals with Serine/threonine-protein kinase PAK 3 (Homo sapiens) (UniProt O75914). As to conditions: at 0.1 µM.
For experiment [7] the target is unchanged. Conditions: at 1 µM.
The target of experiment [8] is Serine/threonine-protein kinase PAK 5 (Homo sapiens) (UniProt Q9P286). As to conditions: at 0.1 µM.
Experiment [9] has the same target. As to conditions: at 1 µM.
The target of experiment [10] is Serine/threonine-protein kinase PAK 6 (Homo sapiens) (UniProt Q9NQU5). Conditions: at 0.1 µM.
For experiment [11] the target is unchanged. As to conditions: at 1 µM.
Experiment [12] deals with Tyrosine-protein kinase ABL1 (Homo sapiens), P00519 [E255K]. Conditions: at 0.1 µM.
The test system is the same in experiment [13]. Conditions: at 1 µM.
In experiment [14] the test system is Tyrosine-protein kinase ABL1 (Homo sapiens), P00519 [H396P]. As to conditions: at 0.1 µM.
For experiment [15] the test system is unchanged. Conditions: at 1 µM.
Experiment [16] deals with Tyrosine-protein kinase ABL1 (Homo sapiens), P00519 [M351T]. Conditions: at 0.1 µM.
Experiment [17] shares this test system. Conditions: at 1 µM.
In experiment [18] the test system is Tyrosine-protein kinase ABL1 (Homo sapiens), P00519 [Q252H]. Conditions: at 0.1 µM.
For experiment [19] the test system is unchanged. As to conditions: at 1 µM.
Experiment [20] relates to Tyrosine-protein kinase ABL1 (Homo sapiens), P00519 [T315I]. Conditions: at 0.1 µM.

The term inhibition denotes the relative decrease from the control value, in per cent.

Chain of Serine/threonine-protein kinase PAK 5 (Homo sapiens) (Q9P286 whole entry, looked up): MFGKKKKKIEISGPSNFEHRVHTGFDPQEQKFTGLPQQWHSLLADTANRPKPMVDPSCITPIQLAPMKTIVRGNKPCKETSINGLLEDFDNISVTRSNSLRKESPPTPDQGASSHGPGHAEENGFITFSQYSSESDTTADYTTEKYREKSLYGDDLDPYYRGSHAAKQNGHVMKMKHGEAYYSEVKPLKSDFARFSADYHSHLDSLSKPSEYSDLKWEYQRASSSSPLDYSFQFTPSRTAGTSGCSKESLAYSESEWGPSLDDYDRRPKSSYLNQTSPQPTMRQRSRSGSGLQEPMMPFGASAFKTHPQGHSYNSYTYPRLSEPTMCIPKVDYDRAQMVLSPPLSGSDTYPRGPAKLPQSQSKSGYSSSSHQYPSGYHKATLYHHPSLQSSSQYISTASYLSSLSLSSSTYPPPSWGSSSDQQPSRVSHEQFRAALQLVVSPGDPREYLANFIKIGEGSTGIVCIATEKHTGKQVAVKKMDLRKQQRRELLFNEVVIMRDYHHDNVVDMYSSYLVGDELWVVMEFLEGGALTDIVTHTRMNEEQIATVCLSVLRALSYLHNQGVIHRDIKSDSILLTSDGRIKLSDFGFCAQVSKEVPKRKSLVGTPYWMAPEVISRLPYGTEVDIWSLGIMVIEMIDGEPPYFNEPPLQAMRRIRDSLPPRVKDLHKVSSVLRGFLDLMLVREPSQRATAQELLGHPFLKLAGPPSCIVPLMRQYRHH
Chain of Serine/threonine-protein kinase PAK 6 (Homo sapiens) (Q9NQU5 whole entry, looked up): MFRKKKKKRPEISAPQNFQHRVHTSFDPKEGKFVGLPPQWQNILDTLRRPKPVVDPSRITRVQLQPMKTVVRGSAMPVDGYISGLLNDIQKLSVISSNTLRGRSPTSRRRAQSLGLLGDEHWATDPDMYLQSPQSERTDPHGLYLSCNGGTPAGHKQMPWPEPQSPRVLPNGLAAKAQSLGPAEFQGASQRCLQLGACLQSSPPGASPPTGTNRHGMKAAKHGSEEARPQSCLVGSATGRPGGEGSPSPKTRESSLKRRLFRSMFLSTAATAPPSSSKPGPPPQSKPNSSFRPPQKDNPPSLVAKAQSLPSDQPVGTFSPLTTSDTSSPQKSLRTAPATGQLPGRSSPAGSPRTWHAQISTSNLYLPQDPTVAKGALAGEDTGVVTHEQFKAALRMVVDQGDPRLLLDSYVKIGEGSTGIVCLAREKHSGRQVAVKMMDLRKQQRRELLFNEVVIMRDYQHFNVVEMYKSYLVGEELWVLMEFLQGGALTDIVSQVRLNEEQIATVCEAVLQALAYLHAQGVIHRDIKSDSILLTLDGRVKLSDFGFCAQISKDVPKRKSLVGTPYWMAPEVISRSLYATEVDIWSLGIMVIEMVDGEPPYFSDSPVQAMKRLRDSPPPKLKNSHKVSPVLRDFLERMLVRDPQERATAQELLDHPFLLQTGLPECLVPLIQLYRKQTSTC
Chain of Serine/threonine-protein kinase 26 (Homo sapiens) (Q9P289 2-416 limits assumed): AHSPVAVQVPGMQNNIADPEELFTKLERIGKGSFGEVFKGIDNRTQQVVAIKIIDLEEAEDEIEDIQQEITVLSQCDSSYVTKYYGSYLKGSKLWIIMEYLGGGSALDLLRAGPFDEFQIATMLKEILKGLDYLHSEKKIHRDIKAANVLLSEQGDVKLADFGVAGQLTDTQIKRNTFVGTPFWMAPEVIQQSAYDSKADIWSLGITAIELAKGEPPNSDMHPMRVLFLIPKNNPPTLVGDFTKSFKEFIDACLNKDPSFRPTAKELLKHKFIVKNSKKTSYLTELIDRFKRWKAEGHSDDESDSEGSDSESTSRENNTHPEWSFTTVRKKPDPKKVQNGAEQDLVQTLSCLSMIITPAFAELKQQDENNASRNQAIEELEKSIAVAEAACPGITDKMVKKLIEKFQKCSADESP
Chain of Serine/threonine-protein kinase PAK 3 (Homo sapiens) (O75914 whole entry, looked up): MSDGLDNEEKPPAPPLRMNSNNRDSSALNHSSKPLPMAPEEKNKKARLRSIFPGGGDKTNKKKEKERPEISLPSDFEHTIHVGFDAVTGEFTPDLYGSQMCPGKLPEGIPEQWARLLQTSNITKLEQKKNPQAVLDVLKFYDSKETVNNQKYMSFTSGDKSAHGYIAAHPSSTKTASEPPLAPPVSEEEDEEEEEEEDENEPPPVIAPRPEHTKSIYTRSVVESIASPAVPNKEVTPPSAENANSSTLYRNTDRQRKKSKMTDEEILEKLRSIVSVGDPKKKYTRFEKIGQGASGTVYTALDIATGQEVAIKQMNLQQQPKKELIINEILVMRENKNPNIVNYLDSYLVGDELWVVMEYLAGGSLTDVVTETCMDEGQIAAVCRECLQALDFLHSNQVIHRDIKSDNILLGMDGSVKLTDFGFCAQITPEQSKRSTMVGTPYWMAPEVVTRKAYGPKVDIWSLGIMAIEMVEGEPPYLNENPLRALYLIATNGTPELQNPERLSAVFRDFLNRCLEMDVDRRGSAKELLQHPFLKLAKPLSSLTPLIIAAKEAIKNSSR
Chain of Serine/threonine-protein kinase PAK 1 (Homo sapiens) (Q13153 whole entry): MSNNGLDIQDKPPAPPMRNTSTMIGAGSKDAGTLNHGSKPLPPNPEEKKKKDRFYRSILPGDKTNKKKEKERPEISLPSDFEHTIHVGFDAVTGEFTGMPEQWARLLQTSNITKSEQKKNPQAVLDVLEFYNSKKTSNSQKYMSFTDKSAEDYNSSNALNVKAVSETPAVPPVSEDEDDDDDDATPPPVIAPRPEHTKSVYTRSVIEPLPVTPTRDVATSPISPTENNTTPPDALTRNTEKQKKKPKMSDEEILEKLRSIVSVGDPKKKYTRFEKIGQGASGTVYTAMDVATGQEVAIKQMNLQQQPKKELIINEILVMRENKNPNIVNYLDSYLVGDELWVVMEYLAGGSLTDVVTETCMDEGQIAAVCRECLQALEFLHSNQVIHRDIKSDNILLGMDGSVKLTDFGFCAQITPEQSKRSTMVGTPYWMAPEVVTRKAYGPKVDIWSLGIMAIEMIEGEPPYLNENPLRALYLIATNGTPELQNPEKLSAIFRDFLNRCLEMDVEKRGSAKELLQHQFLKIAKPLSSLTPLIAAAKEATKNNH
Chain of Serine/threonine-protein kinase PAK 2 (Homo sapiens) (Q13177 whole entry): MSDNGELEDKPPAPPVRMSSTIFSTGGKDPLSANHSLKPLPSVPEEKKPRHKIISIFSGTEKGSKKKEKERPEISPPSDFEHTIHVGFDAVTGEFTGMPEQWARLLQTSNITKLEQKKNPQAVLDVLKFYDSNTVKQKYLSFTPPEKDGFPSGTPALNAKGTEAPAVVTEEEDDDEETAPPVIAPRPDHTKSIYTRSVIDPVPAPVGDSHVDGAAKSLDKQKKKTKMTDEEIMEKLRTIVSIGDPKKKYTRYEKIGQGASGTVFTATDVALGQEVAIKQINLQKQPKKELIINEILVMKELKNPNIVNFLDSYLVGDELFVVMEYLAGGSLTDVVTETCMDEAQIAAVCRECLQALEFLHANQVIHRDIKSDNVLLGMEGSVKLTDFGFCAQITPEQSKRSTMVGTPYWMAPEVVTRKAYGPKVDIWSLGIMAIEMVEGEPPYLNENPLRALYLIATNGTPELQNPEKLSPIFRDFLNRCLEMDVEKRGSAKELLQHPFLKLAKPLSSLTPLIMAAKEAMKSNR

With `Cc1cc(O)cc(C)c1/C=C/c1cncc(C(N)=O)c1`, the inhibition in [1] is -0.01%; in experiment [2], 1.07%; in experiment [3], 3.22%; in experiment [4], 0.07%; in [5], -0.24%; in experiment [6], 2.43%. The inhibition was found to be 2.79% in [7]; 9.11% in experiment [8]; 0.51% in experiment [9]; 9.09% in [10]; 10.6% in experiment [11]; 15.7% in experiment [12]. The inhibition came out at 61% in [13]; 20.4% in experiment [14]; 70.1% in experiment [15]; 18.5% in [16]; 69% in experiment [17]; 18.7% in [18]. The inhibition in experiment [19] came to 67.5%; in experiment [20], 2.31%.
With `COc1cc(N2CCN(C(C)C)CC2)ccc1Nc1nc(Nc2cccc(F)c2C(=O)O)c2cc[nH]c2n1`, the inhibition in [1] turned out to be 2.17%; in experiment [2], 6.19%; in experiment [3], 5.79%; in experiment [4] it was 1.31%; in experiment [5], 2.49%; in experiment [6] it was 4.37%. In addition, the inhibition in experiment [7] was 4.9%; in experiment [8], 3.7%; in [9] it was 4.16%; in experiment [10] it was 0.22%; in [11], -0.16%; in [12] it was 3.61%. In addition, the inhibition was 5.65% in experiment [13]; 1.72% in experiment [14]; 3.69% in experiment [15]; 1.07% in [16]; 2.29% in experiment [17]; 4.74% in experiment [18]. The inhibition in [19] is 5.16%; in [20], 3.83%.
For the compound `NS(=O)(=O)c1ccc(N/N=C2\C(=O)Nc3cccc(CCc4ccncc4)c32)cc1`, the inhibition in experiment [1] came to 9.93%; in experiment [2] it was 1.58%; in experiment [3] it was 2.13%; in experiment [4], 0.84%; in [5] it was 0.54%; in experiment [6] it was 0.06%. Moreover, the inhibition in [7] was 0.66%; in [8] it was 1.07%; in experiment [9], 3.39%; in [10] it was -5.12%; in experiment [11], -3.63%; in [12], -0.21%. For the same compound, the inhibition in experiment [13] worked out at 3.53%; in [14] it was 2.64%; in [15] it was 7.39%; in [16] it was 3.41%; in [17], 8.25%; in experiment [18], 1.54%. The inhibition in experiment [19] was found to be 7.74%; in experiment [20] it was 1.83%.
Consider `CC1=C(C(=O)Nc2ccc3[nH]ncc3c2)C(c2ccc(F)cc2)N=C(c2ccc(C(F)(F)F)nc2)N1` (stereo not given), for which the inhibition in [1] was -0.15%; in experiment [2] it was 2.26%; in [3] it was 3.97%; in [4], 0.86%; in experiment [5], 0.19%; in experiment [6], 1.4%. In addition, the inhibition was 0.67% in [7]; 5.14% in experiment [8]; -1.73% in [9]; 8.32% in [10]; 1.5% in experiment [11]; 2.72% in [12]. The inhibition was 3.5% in experiment [13]; 2.21% in experiment [14]; 1.95% in [15]; 1.43% in experiment [16]; 3.71% in experiment [17]; 1.86% in experiment [18]. Also, the inhibition was determined as 3.9% in [19] and 1.97% in [20].
On to `COC(=O)Nc1nc2ccc(Oc3ccc(NC(=O)Nc4cc(C(F)(F)F)ccc4F)cc3)cc2s1`, for which the inhibition was 1.71% in [1]; -2.89% in [2]; 1.52% in experiment [3]; -1.5% in experiment [4]; -0.42% in [5]; -1.09% in experiment [6]. Besides, the inhibition in experiment [7] is 0.28%; in [8] it was 0.53%; in experiment [9] it was -1.37%; in [10] it was 2.82%; in experiment [11] it was -8.13%; in experiment [12] it was 17.2%. The inhibition in experiment [13] worked out at 66.8%; in experiment [14] it was 65.9%; in experiment [15] it was 92.3%; in experiment [16] it was 76.6%; in experiment [17] it was 93.3%; in [18] it was 75.1%. For the same compound, the inhibition in [19] came out at 91.4%; in [20], 78.8%.
With `NS(=O)(=O)c1cccc(N/C=C2\C(=O)Nc3ccccc32)c1`, the inhibition in experiment [1] was -1.86%; in [2], 5.24%; in [3], 8.78%; in experiment [4] it was 1.76%; in experiment [5], 2.04%; in experiment [6], 4.81%. Besides, the inhibition is 4.94% in experiment [7]; -8.13% in experiment [8]; -8.7% in [9]; 3.85% in experiment [10]; 1.64% in [11]; 5.29% in [12]. The inhibition in experiment [13] was determined as 7.64%; in [14], 6.01%; in experiment [15], 8.67%; in experiment [16], 3.89%; in experiment [17], 8.75%; in experiment [18] it was 5.8%. In addition, the inhibition in experiment [19] worked out at 8.71%; in [20], 3.14%.
For `Cc1c2ccc(N(C)c3ccnc(Nc4cccc(S(N)(=O)=O)c4)n3)cc2nn1C`, the inhibition in experiment [1] was -1.81%; in experiment [2], 7.49%; in experiment [3] it was 5.47%; in [4], 3.47%; in experiment [5], 3.15%; in [6], 4.74%. For the same compound, the inhibition in experiment [7] is 7.28%; in experiment [8] it was 1.63%; in [9], -1.02%; in experiment [10] it was 2.18%; in experiment [11], -6.14%; in [12], 19.6%. The inhibition worked out at 67.6% in experiment [13]; 37.9% in [14]; 81.6% in experiment [15]; 39.5% in experiment [16]; 84.8% in experiment [17]; 42.9% in experiment [18]. The inhibition in [19] is 83.6%; in [20], 11.3%.

Values taken from ChEMBL document CHEMBL1961873, “Compounds: GSK PKIS; Assays: Nanosyn kinase panel” (2012).
